# PubChem BioAssay (NCI)
# Where “and” joins values, the source holds several entries; their conditions need not be identical. Identical values can stand only once. This is part of a sample that, as a whole, favours compounds with a hit. Of some 83,000 tested, about 20% had one in any assay.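 In brief: 96-well plates, 48 h treatment, single concentration, percent growth endpoint.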 Unmarked numbers belong to inactive results. Calls of active or inactive are those of the source. The calls were made as follows: active = growth percent below 10; inactive = the rest.
# System: MDA-MB-468 breast
# Experiment: NCI-60 one-dose screen, 48 h (100 = growth as untreated, 0 = no growth, -100 = all killed)
# Details: 10 µM unless noted
row,SMILES,growth
1,O=C(CN1CCN(c2cc3c(cc2F)c(=O)c(C(=O)N/N=C/c2ccccc2)cn3C2CC2)CC1)N/N=C\c1ccccc1,85.4%
2,CC1(C)CC(=O)C(c2c(-c3ccccc3)[nH]c3[nH]c(=S)[nH]c(=O)c23)=C(O)C1,109%
3,Cc1csc(Nc2nc(-c3ccc(Cl)cc3)nc(C(Cl)(Cl)Cl)n2)n1,9.54% (active)
4,COc1ccc(C(=O)/C=C/c2cc(-c3ccc4c(c3)OCO4)n[nH]2)cc1OC,28.2%
5,O=C1CN(CCN2CC(=O)N(Cc3ccccc3)C(=O)C2)CC(=O)N1Cc1ccccc1,107%
6,N#Cc1c(Nc2ccc(F)cc2)n[nH]c1-c1cccs1,98.4%
7,Nc1ccccc1NC(=O)c1ccc(NC(=O)C/C=C/c2cccnc2)cn1,-19.6% (active)
8,O=C1/C(=C/c2cc(F)cc(F)c2)Cc2cc(F)cc(F)c21,74.1%
9,CC(C)(C)c1ccc(C(=O)Nc2nc3ccc(O)cc3s2)cc1,18.6%
10,ClCCn1cnc2c(SCc3ccccc3)ncnc21,74.8%
11,C=C1C(=O)O[C@H]2[C@H]1CC/C(COC(=O)/C=C/C(=O)OC/C1=C/CC[C@@]3(C)O[C@H]3[C@H]3OC(=O)C(=C)[C@@H]3CC1)=C\CC[C@@]1(C)O[C@@H]21,-5.97% (active)
12,CCOc1cccnc1/C=N/NC(N)=S,52.7%
13,CCc1ccccc1C(=O)N(CC)CC,116%
14,c1ncc2[nH]cnc2n1,96%
15,Nc1nc(SCC2(CCl)COC2)c2[nH]cnc2n1,108%
16,NC1CC2(CCN(c3cnc(C(=O)Nc4cc(F)cc5cccnc45)cn3)CC2)C1,50.6%
17,O=C1OCC2=C1C(c1ccccc1)c1cc3c(cc1N2CCO)CCC3 (centres undefined),15%
18,CCOC(=O)c1c(Nc2ccccc2)nn2c(N)c(C#N)c(-c3ccc(F)cc3)nc12,82.5%
19,CN1C2CCC1CN(c1cnc(C(=O)Nc3cc(F)cc4cccnc34)cn1)C2,13.1%
20,OCCN1CCN(CC/C=C2/c3ccccc3Sc3ccc(C(F)(F)F)cc32)CC1,68.4%

row,SMILES,growth
1,N#C/C(=C\c1ccc(-c2ccc(Cl)cc2)o1)C(=O)Nc1ncc(Cc2ccc(Br)cc2)s1,25.7%
2,Cc1nc([N+](=O)[O-])c(Sc2nncc(-c3ccccc3)n2)n1C,29.5%
3,N=C(N)c1ccc(-c2ccc(-c3ccc(Cl)cn3)s2)cc1,-28.2% (active)
4,C#C[C@]1(O)CC[C@H]2[C@@H]3CC[C@H]4CC(F)(F)CC[C@]4(C)[C@H]3CC[C@@]21C,88.2%
5,Cc1cc2nc3c4cc([N+](=O)[O-])ccc4n(CCN(C)C)c3nc2cc1C,-39.1% (active)
6,COc1cc2ncnc(Nc3ccc(S(=O)(=O)Nc4cc(C)on4)cc3)c2cc1OCCCN1CCN(c2ccc([N+](=O)[O-])cc2)CC1,115%
7,O=C(CN1CCN(c2cc(=O)n(-c3ccccc3)c3ccccc23)CC1)Nc1nc(-c2ccccc2)cs1,13.3%
8,CC(=O)Nc1c(I)c(NC(C)=O)c(I)c(C(=O)O)c1I,115%
9,Cc1c(Cl)cccc1NC(=O)c1sc2nc3c(cc2c1N)CCCC3,15.1%
10,CC(=O)OC[C@H]1O[C@H](OC(C)=O)[C@H](NC(=O)/C=C/CCl)[C@@H](OC(C)=O)[C@@H]1OC(C)=O,75.3%
11,COC(=O)CNC(=O)[C@@H](OC)[C@@H]1Cc2cc3cc(OC4CC(OC5CC(O)C(O)C(C)O5)C(O)C(C)O4)c(C)c(O)c3c(O)c2C(=O)[C@H]1OC1CC(OC2CC(OC3CC(C)(O)C(O)C(C)O3)C(O)C(C)O2)C(O)C(C)O1 (some centres undefined),-22.3% (active)
12,Oc1c(Cl)cc(Cl)c2ccc(CN3CCNCC3)nc12,34.4%
13,CN1CNC(=O)NC1,102% and 96.9%
14,O=C(N/N=C/c1cc2ccccc2nc1Cl)c1cc(-c2nc3ccccc3[nH]2)nc2ccccc12,98.5%
15,O=C(CCC(=O)N(CCO)CCO)N(CCO)CCO,110%
16,CCC(=O)Nc1cc(Nc2cc(NC3CC3)n3ncc(C#N)c3n2)ccc1C,1.64% (active)
17,Cc1cccc(C)c1NC(=S)/N=C\c1c(O)[nH]c(=O)[nH]c1=O,114%
18,Cc1ccc(C2=NN(c3ccc(S(N)(=O)=O)cc3)C(c3cn(-c4ccccc4)nc3-c3ccccc3)C2)cc1 (centres undefined),112%
19,COc1ccccc1/C(C)=N/NC(=O)CSc1nc2ccccc2c(=O)n1Cc1ccc(S(N)(=O)=O)cc1,98.8%
